This note sets out measurements from PubChem BioAssay AID778 (Sanford-Burnham Center for Chemical Genomics, 2007).

SMILES strings stand for the structures. Hit rate of the full screen: of about 96,000 compounds, about 20,000 (21%) were called active.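 The calls were made as follows: active = CYP2C19 inhibition above a set limit at 5 µM in the primary screen (cut at about 50% in these data); inactive = the rest.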 These entries were drawn from the full list.

As usually defined, the inhibition is the change of the read-out against control, counted positive when it falls.

Sequence of Cytochrome P450 2C19 (Homo sapiens) (P33261 whole entry, looked up): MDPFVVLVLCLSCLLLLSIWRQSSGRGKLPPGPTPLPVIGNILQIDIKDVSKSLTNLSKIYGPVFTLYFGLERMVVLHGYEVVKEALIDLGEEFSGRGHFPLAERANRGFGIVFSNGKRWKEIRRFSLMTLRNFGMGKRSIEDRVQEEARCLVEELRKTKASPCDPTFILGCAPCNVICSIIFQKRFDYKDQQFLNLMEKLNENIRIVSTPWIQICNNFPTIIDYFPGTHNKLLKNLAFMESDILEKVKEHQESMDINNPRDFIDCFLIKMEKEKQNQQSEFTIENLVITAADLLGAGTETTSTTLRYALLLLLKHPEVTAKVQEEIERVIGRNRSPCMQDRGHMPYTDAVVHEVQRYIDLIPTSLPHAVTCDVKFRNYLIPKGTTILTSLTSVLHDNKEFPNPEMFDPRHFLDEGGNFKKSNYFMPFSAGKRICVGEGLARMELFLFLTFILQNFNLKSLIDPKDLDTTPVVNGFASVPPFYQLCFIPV

The assay has as its target Cytochrome P450 2C19 (Homo sapiens) (UniProt P33261). Nature of the assay: blockers of cytochrome P450 2C19 activity – biochemical, luminescence, ADME assay, primary screen (AID 778).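 Also: plate controls were negative control wells for no effect and 2.5 mM tranylcypromine positive control for full effect.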 To be noted: CYP2C19 Supersomes, luciferin-H EGE luminescence, 30 min; at 5 µM; active compounds read high.
Turning to `COc1cc(Cl)c(C)cc1NC(=O)CSc1nnc(-c2ccco2)n1CC(C)C`, the inhibition was 96.1% (active).
As to `O=C(Nc1ccccc1)c1ccccc1NC(=O)C(F)(F)F`, the inhibition was 33.4% (inactive).
In the case of `Cn1c(SCC(=O)N2CCOCC2)nnc1-c1ccc(NC(=O)c2ccccc2F)cc1`, the inhibition was 2.8% (inactive).
Then `O=C(c1ccccc1)c1cccn1CC(=O)N1CCN(c2ccc(F)cc2)CC1`, with 33.3% (inactive).
With `Cn1c(=O)n(C)c2cc(C(=O)Nc3ccc4c(c3)OCO4)ccc21`, the inhibition was -13.9% (inactive).
As to `COc1ccc(Nc2nc(-c3ccccc3)cs2)cc1`, the inhibition was 35.2% (inactive).
In the case of `Cn1c(C(=O)N2CCC(C(N)=O)CC2)cc2c(=O)n(C)c3ccccc3c21`, the inhibition is -10.1% (inactive).
Turning to `Cc1cc(=O)n(C)c(=O)n1CCCNc1ccccc1`, the inhibition was 18.5% (inactive).
With `Cc1ccsc1C(C(=O)NC1CCCCC1)N(C(=O)Cc1cccs1)C1CC1` (stereo not given), the inhibition was -2.9% (inactive).
For `Cc1ccccc1OCC(=O)NCC(=O)OCC(=O)c1ccc2ccccc2c1` the value was -2% (inactive); for `O=C(NCCN1CCOCC1)c1c(F)c(F)c(F)c(F)c1F`, -10.6% (inactive); for `O=C(CCc1ccccc1)Nc1cccc(-c2nnc(-c3ccco3)o2)c1`, 18.2% (inactive).
For `CCOC1CCCCC1NS(=O)(=O)c1ccc(Cl)cc1` (stereo not given) the value was 69.5% (active); for `COc1ccc(Cc2nnc(NC(=O)Cc3cccs3)s2)cc1`, 17.2% (inactive); for `CCSc1ncnc2c(C#N)c3n(c12)CCCCC3`, 5.8% (inactive).
Consider `COc1cc(/C=C2/C(=O)ON=C2C)ccc1OCc1ccccc1F`, for which the inhibition is 17.5% (inactive).
On to `CCOC(=O)C1=C(CN2CCc3ccccc32)NC(=O)NC1c1ccc(Cl)cc1` (stereo not given), for which the inhibition is 26.5% (inactive).
Take `O=C1CC(Sc2ncn[nH]2)C(=O)N1c1ccccc1` (stereo not given): the inhibition was 14.1% (inactive).
With `CCNS(=O)(=O)c1ccc(NC(=O)Nc2cccc(OC)c2)cc1`, the inhibition was 25.1% (inactive).
As for `c1coc(-c2nc3nc4ccccc4n3nc2-c2ccco2)c1`, the inhibition was -23.4% (inactive).
With `COc1cc(C(=O)NC(=S)NCc2ccco2)cc(OC)c1OC`, the inhibition was 28.5% (inactive).
Turning to `CCOC(=O)NCc1ccc2c(c1)OCO2`, the inhibition is 48.5% (inactive).
Turning to `CC1=NC2(CCCc3c2no[n+]3[O-])N(O)C1(C)C` (stereo not given), the inhibition was -17.9% (inactive).
In the case of `CS(=O)(=O)N(CC(=O)Nc1ccc(Cl)c(Cl)c1)C1CCCCC1`, the inhibition is 60.7% (active).
Then `Cc1ccc(SCc2cc(=O)[nH]c(N3CCCCC3)n2)cc1`, with 30.5% (inactive).
Turning to `CCC(CC)c1nnc(NS(=O)(=O)Cc2ccccc2)s1`, the inhibition is -10.5% (inactive).
For `CC(=O)c1cc2c(cc1NC(=O)CN1CCCCCC1)OCO2` the value was 15.4% (inactive); for `CCOC(=O)CSC1=C(C#N)C(c2ccco2)C(C(=O)OCc2ccccc2)=C(C)N1` (stereo not given), 72.5% (active).
In the case of `COc1ccc(CN2C(=O)CN=C2Nc2ccc(C)cc2C)cc1`, the inhibition was 82.7% (active).
Take `O=S(=O)(N/N=C\c1cccn1-c1ccccc1)c1ccc2ccccc2c1`: the inhibition is 49.7% (inactive).
Then `COc1cc(-c2nnc(Cn3cc(C(F)(F)F)ccc3=O)o2)cc(OC)c1OC`, with 8.6% (inactive); and `CCOC(=O)N1CCN(S(=O)(=O)c2cc(Br)cc3c2N(C(=O)C2CC2)CC3)CC1`, with 30.1% (inactive); and `Cc1ccc(N2C(=O)CC(NCc3ccc4c(c3)OCO4)C2=O)cc1Cl` (stereo not given), with 85% (active).
As for `Nc1nnc(C2CCCC2)s1`, the inhibition was 8.1% (inactive).
In the case of `CCCN1C(=O)C(NC(C)=O)c2cc(OC)ccc21` (stereo not given), the inhibition was -12.9% (inactive).
Consider `O=C(COc1ccc(Cl)cc1)NCCSc1ccccc1`, for which the inhibition was 14.6% (inactive).
As for `O=C(CC(Cc1ccccc1)C(=O)O)NCCc1ccc2c(c1)OCO2` (stereo not given), the inhibition is 4% (inactive).
As for `c1ccc2c(CSCc3nc4ccccc4[nH]3)cccc2c1`, the inhibition is 89.3% (active).
Regarding `Cc1cc(NC(=O)CS(=O)(=O)c2cn(C)c3ccccc23)no1`, the inhibition was 27.3% (inactive).
For `CCOC(=O)c1ccc(NC(=O)CS(=O)(=O)c2cn(CC)c3ccccc23)cc1` the value was 20.6% (inactive).
Then `CCOc1ccc(NC(=O)N(CCC(C)C)C(C)c2ccco2)cc1` (stereo not given), with 24.3% (inactive).
For `Cn1c(C(=O)OC(C(=O)NC2CCCCC2)c2ccccn2)cc2sccc21` (stereo not given), the inhibition was 67.2% (active).
With `CS(=O)(=O)N1CCCC(C(=O)N2CCOCC2)C1` (stereo not given), the inhibition is -12.2% (inactive).
Then `CN1CCN(C(=O)Cn2c(C(F)(F)F)nc3ccccc32)CC1`, with -11.1% (inactive); and `Cc1ccc(S(=O)(=O)N(C)CC(=O)NC2CCCC2)cc1`, with 11.9% (inactive).
Turning to `O=C(CN1C(=O)C2C3C=CC(C3)C2C1=O)NCC1COc2ccccc2O1` (stereo not given), the inhibition is 0.4% (inactive).
Turning to `CN1CCN(S(=O)(=O)c2ccc(NC(=O)c3ccco3)cc2)CC1`, the inhibition is -15.6% (inactive).
Consider `COC(=O)Nc1ccc(S(=O)(=O)N(C)CC(F)(F)C(F)F)cc1`, for which the inhibition is 58.8% (active).
Consider `Cc1ccc(-c2noc(CSc3nnc(-c4cccs4)n3C)n2)cc1`, for which the inhibition was 23% (inactive).
As for `CCn1c(CSc2ncccn2)nnc1SCC(=O)N1c2ccccc2CC1C` (stereo not given), the inhibition is 18.8% (inactive).
For `O=C(CSc1nnc(Cc2ccccc2)n1-c1ccccc1)N1CCOCC1`, the inhibition was 8.2% (inactive).
`CCOC(=O)C1C(=O)OC2(CCCC2)C1C(=O)OCC` (stereo not given): the inhibition is 23.9% (inactive).
For the compound `O=S(=O)(/C=C/c1ccccc1)NCCc1ccccn1`, the inhibition is 53.8% (active).
Take `COc1ccc(CN(C(=O)c2cccs2)c2nccs2)cc1OC`: the inhibition was 100% (active).
Then `Cc1cccc(NC(=O)C2CCN(S(=O)(=O)c3cccc4cccnc34)CC2)c1`, with 40.7% (inactive); and `CSc1ccc(C#N)cc1NC(=O)c1ccc(Cl)cc1`, with 3% (inactive); and `CC(C)OCCCNC(=O)C1CC(=O)N(C2CCCCCCC2)C1` (stereo not given), with -8.7% (inactive).
For the compound `Cc1ccc2nc(/C(C#N)=C\c3ccc(OC(=O)c4cccs4)cc3)[nH]c2c1`, the inhibition was 50.9% (active).
Regarding `O=c1c2ccccc2nc(N/N=C/c2ccccc2)n1O`, the inhibition is -14.2% (inactive).
Consider `O=C(NCc1ccccn1)c1cc2ccccc2oc1=O`, for which the inhibition was 1.3% (inactive).
For the compound `COc1ccc(C(=O)CN2C(=O)NC(C)(c3ccc(C)cc3)C2=O)cc1OC` (stereo not given), the inhibition is 1.3% (inactive).
Then `Cc1ccc(-n2ncc3c2ncn2nc(-c4ccco4)nc32)c(C)c1`, with 4.8% (inactive); and `Cc1ccc(S(=O)(=O)C(C#N)c2nc3ccccc3nc2N2CCCC2)cc1C` (stereo not given), with 96.8% (active).
On to `CCc1ccc2c(c1)cc(CN(C(=S)Nc1ccccc1Cl)C1CC1)c1nnnn12`, for which the inhibition is -11.2% (inactive).
As to `CCOc1ccc2nc(N3CCCN(C(=O)Nc4ccccc4C)CC3)c(C#N)cc2c1`, the inhibition is 89.4% (active).
